Reference: PubChem BioAssay (EPA / NIEHS)
Where “and” joins values, the source holds several entries; their conditions need not be identical. Identical values can stand only once. Where a structure was tested more than once in an assay, its records may differ in their call. Calls of active or inactive are those of the source. How the source made its calls: active means hit-call score of the fitted dose curve at least 0.9, where 1 is the maximum; inactive means score below 0.9.

Legend:
[1] = read-out: Tissue plasminogen activator (tPA), PLAT (gene 5327); experiment: BSK_BE3C_tPA: BioMAP Diversity Plus: BE3C Assay for Tissue plasminogen activator (tPA) Biomarker Activity (AID 2283041); conditions: primary human bronchial epithelial cells; actives raise or lower the signal;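 further: tPA level quantified by ELISA one day after compound addition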
Outline: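 Human primary bronchial epithelial cells were dosed with chemical and tPA biomarker levels measured by ELISA 24 hours later. Activity was fitted bidirectionally against DMSO as negative control and baseline.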

[2] = read-out: Interleukin-8 (IL8), CXCL8 (gene 3576); experiment: BSK_CASM3C_IL8: BioMAP Diversity Plus: CASM3C Assay for Interleukin-8 (IL8) Biomarker Activity (AID 2283042); conditions: primary human coronary artery smooth muscle cells; actives raise or lower the signal;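 further: IL-8 protein level quantified by ELISA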
[3] = read-out: Human Leukocyte Antigen - DR isotype (HLADR), HLA-DRA (gene 3122); experiment: BSK_CASM3C_HLADR: BioMAP Diversity Plus: CASM3C Assay for Human Leukocyte Antigen - DR isotype (HLADR) Biomarker Activity (AID 2283043); conditions: primary human coronary artery smooth muscle cells; actives raise or lower the signal;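 further: cell-surface HLA-DR protein level quantified by ELISA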
[4] = read-out: Macrophage colony-stimulating factor (MCSF), CSF1 (gene 1435); experiment: BSK_CASM3C_MCSF: BioMAP Diversity Plus: CASM3C Assay for Macrophage colony-stimulating factor (MCSF) Biomarker Activity (AID 2283044); conditions: primary human coronary artery smooth muscle cells; actives raise or lower the signal;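 further: M-CSF protein amount quantified by ELISA after 24 h exposure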
[5] = read-out: Low-density lipoprotein receptor (LDLR), LDLR (gene 3949); experiment: BSK_CASM3C_LDLR: BioMAP Diversity Plus: CASM3C Assay for Low-density lipoprotein receptor (LDLR) Biomarker Activity (AID 2283045); conditions: primary human coronary artery smooth muscle cells; actives raise or lower the signal;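 further: LDLR protein level on the cell surface quantified by ELISA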
[6] = read-out: Monocyte Chemoattractant Protein-1 (MCP1), CCL2 (gene 6347); experiment: BSK_CASM3C_MCP1: BioMAP Diversity Plus: CASM3C Assay for Monocyte Chemoattractant Protein-1 (MCP1) Biomarker Activity (AID 2283046); conditions: primary human coronary artery smooth muscle cells; actives raise or lower the signal;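 further: MCP-1 level quantified by ELISA 24 h after dosing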
[7] = BSK_CASM3C_Proliferation: Cell Proliferation Assessment in the BioMAP Diversity Plus: CASM3C Assay (AID 2283047); conditions: primary human coronary artery smooth muscle cells;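 further: sulforhodamine B total protein stain as relative cell number at 560 nm; sub-confluent cells exposed 48 h before staining; fitted both ways against DMSO so gain or loss of cell number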
[8] = read-out: Monokine induced gamma interferon (MIG), CXCL9 (gene 4283); experiment: BSK_CASM3C_MIG: BioMAP Diversity Plus: CASM3C Assay for Monokine induced gamma interferon (MIG) Biomarker Activity (AID 2283048); conditions: primary human coronary artery smooth muscle cells; actives raise or lower the signal;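 further: MIG protein level measured by ELISA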
[9] = read-out: serum amyloid A (SAA), SAA1 (gene 6288); experiment: BSK_CASM3C_SAA: BioMAP Diversity Plus: CASM3C Assay for serum amyloid A (SAA) Biomarker Activity (AID 2283049); conditions: primary human coronary artery smooth muscle cells; actives raise or lower the signal;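 further: SAA protein level quantified by ELISA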
[10] = BSK_CASM3C_SRB: Viability Assessment in the BioMAP Diversity Plus: CASM3C Assay (AID 2283050); conditions: primary human coronary artery smooth muscle cells;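 further: total protein by SRB staining as cytotoxicity measure in parallel cultures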
[11] = read-out: Thrombomodulin, THBD (gene 7056); experiment: BSK_CASM3C_Thrombomodulin: BioMAP Diversity Plus: CASM3C Assay for Thrombomodulin Biomarker Activity (AID 2283051); conditions: primary human coronary artery smooth muscle cells; actives raise or lower the signal;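 further: thrombomodulin protein level measured by ELISA 24 h after dosing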
[12] = read-out: Tissue Factor, F3 (gene 2152); experiment: BSK_CASM3C_TissueFactor: BioMAP Diversity Plus: CASM3C Assay for Tissue Factor Biomarker Activity (AID 2283052); conditions: primary human coronary artery smooth muscle cells; actives raise or lower the signal;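 further: cell surface tissue factor protein level read by ELISA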
[13] = read-out: Interferon-gamma inducible Protein 10 (IP10), CXCL10 (gene 3627); experiment: BSK_hDFCGF_IP10: BioMAP Diversity Plus: hDFCGF Assay for Interferon-gamma inducible Protein 10 (IP10) Biomarker Activity (AID 2283053); conditions: primary human foreskin fibroblasts; actives raise or lower the signal
Outline: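 Human foreskin fibroblast primary cells (hDFCGF system) were dosed with chemical and assayed at 24 h; IP-10 measured by ELISA. Activity fitted bidirectionally relative to DMSO negative control as baseline.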

[14] = read-out: Urokinase-type plasminogen activator receptor (uPAR), PLAUR (gene 5329); experiment: BSK_CASM3C_uPAR: BioMAP Diversity Plus: CASM3C Assay for Urokinase-type plasminogen activator receptor (uPAR) Biomarker Activity (AID 2283054); conditions: primary human coronary artery smooth muscle cells; actives raise or lower the signal;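 further: cell-surface uPAR protein level quantified by ELISA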
[15] = read-out: Vascular cell adhesion molecule 1 (VCAM1), VCAM1 (gene 7412); experiment: BSK_CASM3C_VCAM1: BioMAP Diversity Plus: CASM3C Assay for Vascular cell adhesion molecule 1 (VCAM1) Biomarker Activity (AID 2283055); conditions: primary human coronary artery smooth muscle cells; actives raise or lower the signal;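 further: VCAM-1 protein level quantified by ELISA on the cells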
[16] = read-out: Collagen III, COL3A1 (gene 1281); experiment: BSK_hDFCGF_CollagenIII: BioMAP Diversity Plus: hDFCGF Assay for Collagen III Biomarker Activity (AID 2283056); conditions: primary human foreskin fibroblasts; actives raise or lower the signal
Outline: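 hDFCGF primary human dermal fibroblasts; 24 h chemical exposure; collagen III by ELISA; bidirectional curve fit vs DMSO baseline (gain or loss of signal).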

[17] = read-out: Epidermal growth factor receptor (EGFR), EGFR (gene 1956); experiment: BSK_hDFCGF_EGFR: BioMAP Diversity Plus: hDFCGF Assay for Epidermal growth factor receptor (EGFR) Biomarker Activity (AID 2283057); conditions: primary human foreskin fibroblasts; actives raise or lower the signal
Outline: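 Primary human foreskin fibroblasts were exposed to compound for 24 h, after which cell-surface EGFR was quantified by ELISA. Activity was fitted bidirectionally against the DMSO negative control as baseline.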

[18] = read-out: Interleukin-8 (IL8), CXCL8 (gene 3576); experiment: BSK_hDFCGF_IL8: BioMAP Diversity Plus: hDFCGF Assay for Interleukin-8 (IL8) Biomarker Activity (AID 2283058); conditions: primary human foreskin fibroblasts; actives raise or lower the signal
Outline: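 ELISA read-out of IL-8 from primary human foreskin fibroblast cultures taken 24 h after dosing; values are bidirectional fits relative to DMSO vehicle.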

[19] = BSK_hDFCGF_Proliferation: Cell Proliferation Assessment in the BioMAP Diversity Plus: hDFCGF Assay (AID 2283059); conditions: primary human foreskin fibroblasts;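 further: curves fitted for both rise and fall of signal versus DMSO baseline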
Outline: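 Primary human foreskin fibroblasts, sub-confluent; […]; 10% TCA fix, 0.1% SRB stain, A560 total protein. Gain/loss fitted bidirectionally vs DMSO control.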

[20] = read-out: Macrophage colony-stimulating factor (MCSF), CSF1 (gene 1435); experiment: BSK_hDFCGF_MCSF: BioMAP Diversity Plus: hDFCGF Assay for Macrophage colony-stimulating factor (MCSF) Biomarker Activity (AID 2283060); conditions: primary human foreskin fibroblasts; actives raise or lower the signal
Outline: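 ELISA read-out of M-CSF in human dermal foreskin fibroblast cultures, 24 h after chemical dosing; gain or loss of signal fitted bidirectionally relative to DMSO baseline.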

Measured: AC50

O=c1c(-c2ccc(O)cc2)coc2cc(O)ccc12
inactive: all assays above

OCCC(F)(F)C(F)(F)C(F)(F)C(F)(F)C(F)(F)C(F)(F)F
active: [7] 44.3 µM | [13] 52.6 µM | [16] 46.3 µM | [18] 46.4 µM and 57.9 µM | [19] 48.3 µM and 47.4 µM | [20] 54.2 µM
inactive: [1] | [2] | [3] | [4] | [5] | [6] | [7] | [8] | [9] | [10] | [11] | [12] | [13] | [14] | [15] | [16] | [17] | [18] | [19] | [20]

COC(=O)CCCCC(=O)OC
inactive: all assays above

c1ccc2cc3c(ccc4ccccc43)cc2c1
active: [7] 3.12 µM | [11] 2.24 µM
inactive: all other assays above

CN1CCC[C@H]1c1cccnc1
inactive: all assays above
